{"source": "PubChem BioAssay AID1376", "about": "(SRMLSC, 2008)", "note": "The whole screen tested about 220,000 compounds, of which about 530 (0.24%) were called active. Cut-off read from the data, not from the text of the source: active = inhibition above about 13%; inconclusive = no clear call, values can overlap the other calls; inactive = below that. For the sample, actives were picked, then their nearest neighbours and some compounds at random. Entries with a potency or affinity are not part of this list.", "data": [{"biological_target": "Bifunctional protein GlmU (Mycobacterium tuberculosis (strain ATCC 25618 / H37Rv)) (UniProt P9WMN3)", "sequence (P9WMN3 whole entry, looked up)": "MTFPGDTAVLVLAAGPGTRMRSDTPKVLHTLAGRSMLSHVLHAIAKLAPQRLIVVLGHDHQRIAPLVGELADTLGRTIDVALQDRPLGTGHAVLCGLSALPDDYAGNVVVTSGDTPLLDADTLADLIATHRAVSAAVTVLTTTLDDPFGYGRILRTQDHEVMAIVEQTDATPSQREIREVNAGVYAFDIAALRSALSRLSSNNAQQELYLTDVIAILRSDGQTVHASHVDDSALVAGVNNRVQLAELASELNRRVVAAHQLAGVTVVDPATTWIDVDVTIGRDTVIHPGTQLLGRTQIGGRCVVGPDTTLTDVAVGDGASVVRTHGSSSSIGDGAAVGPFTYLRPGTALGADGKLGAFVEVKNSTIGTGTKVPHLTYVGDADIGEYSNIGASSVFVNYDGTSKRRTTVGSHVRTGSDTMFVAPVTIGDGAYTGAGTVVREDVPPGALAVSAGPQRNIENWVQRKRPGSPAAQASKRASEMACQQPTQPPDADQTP", "experiment": "inhibition of mycobacterial GlmU enzyme – biochemical, glucosamine-1-phosphate acetyltransferase (AID 1376);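 note: 0% = complete reaction with vehicle and 100% = reaction without substrate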", "conditions": "M. tuberculosis GlmU acetyltransferase enzyme assay; active compounds read high;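 tested at 30 µM in the primary screen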", "values": [{"smiles": "Cc1cccc(-c2nc3c(c(SCC(=O)N(C)C)n2)CCCC3)c1", "inhibition": "-3.93% (inactive)"}, {"smiles": "CNc1ccc(Br)cc(C(=O)/C=C/c2cccc(Cl)c2Cl)c1=O", "inhibition": "13% (active)"}, {"smiles": "Nc1ccc(Cc2ccc(N)c(O)c2)cc1O", "inhibition": "13.4% (active)"}, {"smiles": "Cc1cc(C)cc(NC(=S)NC(=O)CCN2C(=O)c3ccccc3C2=O)c1", "inhibition": "13.3% (active)"}, {"smiles": "O=C(OCC(=O)N1CCN(C(=O)c2ccco2)CC1)c1cn(-c2ccccc2)nc1-c1ccccc1", "inhibition": "9.88% (inactive)"}, {"smiles": "CC(=O)Nc1ccc(NC(=O)C(Cc2ccccc2)NC(=O)C2CCCCC2)cc1", "note": "(centres undefined)", "inhibition": "1.61% (inactive)"}, {"smiles": "COC(=O)c1cc(-c2ccccc2)n[nH]1", "inhibition": "1.61% (inactive)"}, {"smiles": "COc1cccc(NC2=NC3(CCCCC3)N=C(N)N2)c1", "inhibition": "0.3% (inactive)"}, {"smiles": "O=C(Nc1ccc(Cl)cc1C(=O)O)c1ccc2c(c1)C(=O)N(Cc1ccco1)C2=O", "inhibition": "13.9% (active)"}, {"smiles": "CCC(C)C1=CC(=Nc2c(C)n(C)n(-c3ccccc3)c2=O)C=C(C(C)CC)C1=O", "note": "(centres undefined)", "inhibition": "-5.03% (inactive)"}, {"smiles": "CC12CCC(C(=O)NCc3ccccc3Cl)(OC1=O)C2(C)C", "note": "(centres undefined)", "inhibition": "0.28% (inactive)"}, {"smiles": "O=C(O[C@@H]1OC2COC(=O)c3cc(O)c(O)c(O)c3-c3c(cc(O)c(O)c3O)C(=O)O[C@@H]([C@H]1O)[C@@H]2O)c1cc(O)c(O)c(O)c1", "inhibition": "30.4% (inactive)"}, {"smiles": "Cc1cc(C)c(NC(=O)COC(=O)c2cccc3c2C(=O)c2ccccc2C3=O)c(C)c1", "inhibition": "3.23% (inactive)"}, {"smiles": "O=C(O)c1ccc(N/N=C/C2=Cc3ccccc3OC2)cc1", "inhibition": "14.4% (active)"}, {"smiles": "Cc1ccc(-n2c(N)c(C(=O)N3CCOCC3)sc2=S)cc1", "inhibition": "-2.93% (inactive)"}, {"smiles": "O=C(NCc1ccco1)c1ccc2c(c1)C(=O)c1ccccc1-2", "inhibition": "-0.25% (inactive)"}, {"smiles": "COC(=O)c1ccc(NC(=O)CCS(=O)(=O)c2ccc(Br)cc2)cc1", "inhibition": "3.55% (inactive)"}, {"smiles": "CCc1ccc(Nc2nc3ccccc3c(=O)s2)cc1", "inhibition": "-0.12% (inactive)"}, {"smiles": "FC(F)(F)c1ccccc1NC(=S)N/N=C1\\CC2CC=CC12", "note": "(centres undefined)", "inhibition": "-4.32% (inactive)"}, {"smiles": "COc1ccc(C(=O)NC(=S)NC(C)C)cc1Br", "inhibition": "4.89% (inactive)"}, {"smiles": "Cc1occc1C(=O)N/N=C/c1ccccc1[N+](=O)[O-]", "inhibition": "-3.47% (inactive)"}, {"smiles": "CCN(CC)S(=O)(=O)c1cc(NC(=O)COC(=O)CCC(=O)c2cccs2)ccc1C", "inhibition": "1.97% (inactive)"}, {"smiles": "CCOc1cc(/C=C2/SC(=S)NC2=O)ccc1OC(=O)c1ccco1", "inhibition": "1.76% (inactive)"}, {"smiles": "Cc1cc(C)c2c(=O)n(CC(=O)Nc3cccc(F)c3)sc2n1", "inhibition": "9.3% (inactive)"}, {"smiles": "CC(=O)NCc1c(Cl)cccc1-n1cccc1", "inhibition": "-2.69% (inactive)"}, {"smiles": "CCn1c(-c2csc(C(C)C)c2)n[nH]c1=S", "inhibition": "14.3% (active)"}, {"smiles": "O=C1NC(=O)/C(=C\\c2ccc(O)cc2O)S1", "inhibition": "12.9% (active)"}, {"smiles": "CN(C)S(=O)(=O)c1cccc(NC(=O)/C=C/c2ccccc2[N+](=O)[O-])c1", "inhibition": "6.53% (inactive)"}, {"smiles": "Cc1ccc(NC(=O)Cn2nnc3ccccc32)cc1", "inhibition": "-1.28% (inactive)"}, {"smiles": "Cc1c(F)cccc1NS(=O)(=O)c1ccc2c(c1)NC(=O)CO2", "inhibition": "-2.89% (inactive)"}, {"smiles": "O=C(O)c1ccc2c(c1)N(Cc1ccccc1)C(=O)c1ccccc1S2", "inhibition": "-0.29% (inactive)"}, {"smiles": "COc1ccc(/C=N/N=C2/NC(=O)C(CC(=O)O)S2)cc1OS(=O)(=O)c1ccccc1", "note": "(centres undefined)", "inhibition": "3.56% (inactive)"}, {"smiles": "Cc1ccc(S(=O)(=O)c2c(C)cc(C)nc2Cl)c(C)c1", "inhibition": "1.23% (inactive)"}, {"smiles": "CCOP(=O)(C1=C(O)C(=O)C(C(C)(C)C)=CC1=O)c1ccccc1", "note": "(centres undefined)", "inhibition": "19.3% (active)"}, {"smiles": "Cc1cnc(C)c(N2CCC(C(=O)NCc3ccco3)CC2)n1", "inhibition": "-3.63% (inactive)"}, {"smiles": "CC1(C)OC(=O)C(=Cc2ccc(-c3ccc(Cl)c(C(=O)O)c3)o2)C(=O)O1", "inhibition": "6.43% (inactive)"}, {"smiles": "O=C(NC1CC1)C1Nc2ccc(OC(F)(F)F)cc2C2C=CCC12", "note": "(centres undefined)", "inhibition": "-0.17% (inactive)"}, {"smiles": "CCCNc1nc(C)nc2c1cnn2CCc1ccccc1", "inhibition": "1.42% (inactive)"}, {"smiles": "O=c1[nH]c(/C=C\\c2cccs2)nc(O)c1[N+](=O)[O-]", "inhibition": "2.4% (inactive)"}, {"smiles": "CC(/C=C1\\SC(=S)N(NS(=O)(=O)c2ccccc2)C1=O)=C\\c1ccccc1", "inhibition": "5.96% (inactive)"}, {"smiles": "Cc1ccc(-c2csc3ncnc(OCC(=O)NC(=O)NCc4ccco4)c23)cc1", "inhibition": "2.74% (inactive)"}, {"smiles": "CCSc1nnc(NS(=O)(=O)c2ccc(C)cc2)s1", "inhibition": "-1.65% (inactive)"}, {"smiles": "O=C(O)/C=C/C(=O)Nc1ccc2nccnc2c1", "inhibition": "0.78% (inactive)"}, {"smiles": "CCOc1ccc(NC(=O)Cn2sc3nc(C)cc(C)c3c2=O)cc1", "inhibition": "14.9% (active)"}, {"smiles": "COc1cccc2c1NC(C(=O)O)C1CC=CC21", "note": "(centres undefined)", "inhibition": "60.8% (active)"}, {"smiles": "C=C(C)C(=O)Nc1cccc(C2=NOC3(C2)C[C@@H](C(N)=O)N(C(=O)CC(c2ccccc2)c2ccccc2)C3)c1", "note": "(some centres undefined)", "inhibition": "14.4% (active)"}, {"smiles": "Cc1ccc(NC(=O)CC2COc3ccccc3O2)cc1", "note": "(centres undefined)", "inhibition": "-0.6% (inactive)"}, {"smiles": "CCN(CC)S(=O)(=O)c1cc(NC(=O)Cc2n[nH]c(=O)c3ccccc23)ccc1C", "inhibition": "7.13% (inactive)"}, {"smiles": "CCSC1=N/C(=C\\c2ccc(-c3ccccc3[N+](=O)[O-])o2)C(=O)S1", "inhibition": "6.21% (inactive)"}, {"smiles": "CCC(=O)OCCNc1cc(Sc2nccn2C)c2nonc2c1[N+](=O)[O-]", "inhibition": "12.7% (inactive)"}, {"smiles": "COc1cc2c(cc1OC)C(c1ccccc1O)N(C1CC(=O)N(c3ccccc3)C1=O)CC2", "note": "(centres undefined)", "inhibition": "2.68% (inactive)"}, {"smiles": "COc1ccc(/C=C(\\C)c2nc(C)c(-c3ccccc3)c(=O)[nH]2)cc1", "inhibition": "4.53% (inactive)"}, {"smiles": "Nc1nc(SCC(=O)NCc2ccccc2)n[nH]1", "inhibition": "0.23% (inactive)"}, {"smiles": "CCN(CC)S(=O)(=O)c1ccc(N2CCOCC2)c(NC(=O)CC(C)(C)C)c1", "inhibition": "11.6% (inactive)"}, {"smiles": "O=C1NC(=O)N(Cc2ccc(F)cc2)C(=O)/C1=C\\c1ccc([N+](=O)[O-])s1", "inhibition": "6.15% (inactive)"}, {"smiles": "COc1ccc(C(Nc2ccc(S(=O)(=O)NCC3CCCO3)cc2)C(=O)NC(C)(C)C)cc1OC", "note": "(centres undefined)", "inhibition": "-2.66% (inactive)"}, {"smiles": "O=C(CN(CC1CCCO1)S(=O)(=O)c1ccc(S(=O)(=O)NCC2CCCO2)cc1)Nc1ccccc1", "note": "(centres undefined)", "inhibition": "5.97% (inactive)"}, {"smiles": "C=CCn1c(Sc2ncc([N+](=O)[O-])s2)n[nH]c1=O", "inhibition": "7.87% (inactive)"}, {"smiles": "Cc1nc(Nc2ccccc2)sc1C(=O)Nc1ccccc1", "inhibition": "2.24% (inactive)"}, {"smiles": "Cc1ccc2c(c1)C1C=CCC1C(C(=O)NCCCN1CCOCC1)N2", "note": "(centres undefined)", "inhibition": "3.8% (inactive)"}, {"smiles": "CC(C)(C)NCC(O)Cn1cc(C=O)c2ccccc21", "note": "(centres undefined)", "inhibition": "1.11% (inactive)"}, {"smiles": "Cc1ccc(N2C(=O)CS/C2=C(\\C(Cl)=C(Cl)Cl)[N+](=O)[O-])cc1", "inhibition": "12.9% (active)"}, {"smiles": "O=C(NCc1ccc2c(c1)OCO2)c1cc(-c2ccc(Cl)cc2Cl)on1", "inhibition": "-0.34% (inactive)"}, {"smiles": "Cc1cc(C)cc(C(=O)N2CCN=C2c2ccccc2)c1", "inhibition": "13.7% (active)"}, {"smiles": "COc1ccc(F)cc1S(=O)(=O)Nc1ccc2c(c1)OCO2", "inhibition": "14.9% (active)"}, {"smiles": "N#CC(c1nc2ccccc2nc1OCCO)S(=O)(=O)c1ccccc1", "note": "(centres undefined)", "inhibition": "12.9% (active)"}, {"smiles": "NS(=O)(=O)c1cccc(NC(=O)CSc2nc3ccccc3[nH]2)c1", "inhibition": "4.49% (inactive)"}, {"smiles": "O=C(/C=C\\c1ccco1)Oc1cccc2cccnc12", "inhibition": "0.86% (inactive)"}, {"smiles": "Cc1ccc2c(C(=O)CN3CCCC3)c(C)[nH]c2c1", "inhibition": "-5.2% (inactive)"}, {"smiles": "CC(C)C/C=C1\\CCc2c([nH]c3ccccc23)C1=O", "inhibition": "-1.01% (inactive)"}, {"smiles": "O=C(c1ccccc1F)N1CCN(c2ccc([N+](=O)[O-])c(NCc3cccnc3)c2)CC1", "inhibition": "4.22% (inactive)"}, {"smiles": "O=C(CC1Sc2ccccc2NC1=O)Nc1cccc(-c2nnc3n2CCCCC3)c1", "note": "(centres undefined)", "inhibition": "14.3% (active)"}, {"smiles": "Oc1ccc(NCc2ccccc2OCc2ccccc2)cc1", "inhibition": "1.63% (inactive)"}, {"smiles": "COc1ccc(C=C2C(=O)c3ccccc3C2=O)cc1O", "inhibition": "9.53% (inactive)"}, {"smiles": "O=C1C(Cl)=C(Nc2ccc(F)cc2)C(=O)N1CCc1ccccc1", "inhibition": "-4.15% (inactive)"}, {"smiles": "O=C1[C@H]2C(c3ccccc3)=NN(c3ccccc3)[C@H]2C(=O)N1c1ccccc1", "inhibition": "14.2% (active)"}, {"smiles": "CCN1CCN(c2cc(C)c3cc(NC(=O)c4ccccc4F)ccc3n2)CC1", "inhibition": "-4.15% (inactive)"}, {"smiles": "CCOC(=O)c1cc2sccc2n1CC(=O)C(C)(C)C", "inhibition": "-4.29% (inactive)"}, {"smiles": "O=C(O)c1ccc(NS(=O)(=O)c2ccc3c(c2)C2C=CCC2C(c2ccccc2F)N3)cc1", "note": "(centres undefined)", "inhibition": "25.9% (inactive)"}, {"smiles": "CCCOC(=O)CSc1nc(N)c(C#N)c(-c2ccco2)c1C#N", "inhibition": "2.41% (inactive)"}, {"smiles": "Cc1ccc(NC(=S)N/N=C2\\CC3CC=CC23)c(C)c1", "note": "(centres undefined)", "inhibition": "2.83% (inactive)"}, {"smiles": "Cc1cc(C)n(-c2cc(N3CCN(S(=O)(=O)c4ccc(Cl)cc4)CC3)ccc2[N+](=O)[O-])n1", "inhibition": "5.84% (inactive)"}, {"smiles": "CN1CCN(C2=C(Cl)C(=O)N(Cc3ccccc3)C2=O)CC1", "inhibition": "-1.86% (inactive)"}, {"smiles": "CC(=O)Oc1cccc(N2C(=O)c3ccccc3C2=O)c1", "inhibition": "-6.78% (inactive)"}, {"smiles": "CCOC(=O)N1CCN(c2c(NCc3ccc(N(C)C)cc3)c(=O)c2=O)CC1", "inhibition": "-1.67% (inactive)"}, {"smiles": "CC(C)(C)P(=O)(N1CCOCC1)N1CCOCC1", "inhibition": "-0.04% (inactive)"}, {"smiles": "COCCNC(=O)C1CC2Cn3c(nc4cc(C)c(C)cc43)C2N1C", "note": "(centres undefined)", "inhibition": "1.27% (inactive)"}, {"smiles": "Cc1ccccc1OCC(O)Cn1c(Br)nc2c1c(=O)[nH]c(=O)n2C", "note": "(centres undefined)", "inhibition": "1.77% (inactive)"}, {"smiles": "COC(=O)N1CCN(CCc2ccccc2)CC1", "inhibition": "0.78% (inactive)"}, {"smiles": "FC(F)Oc1ccc(NC(=S)NCCc2ccccn2)cc1", "inhibition": "-3.82% (inactive)"}, {"smiles": "CC(C)(C)c1csc(SCC(=O)Nc2ccc(Cl)cn2)n1", "inhibition": "5.51% (inactive)"}, {"smiles": "COc1cc(/C=C2\\SC(=Nc3ccc(O)cc3)NC2=O)cc(OC)c1OC", "inhibition": "-1.9% (inactive)"}, {"smiles": "CC(=O)Nc1ccc2nc(NS(=O)(=O)c3ccc(C)cc3)sc2c1", "inhibition": "3.98% (inactive)"}, {"smiles": "CC(=O)Nc1ccc2nc3ccccc3nc2c1", "inhibition": "3.15% (inactive)"}, {"smiles": "CSc1nc(Cl)cc(N2CCOCC2)n1", "inhibition": "3.3% (inactive)"}, {"smiles": "CCC(=O)NC1=C(NC(C)c2ccccc2)C(=O)c2ccccc2C1=O", "note": "(centres undefined)", "inhibition": "4.92% (inactive)"}, {"smiles": "O=C(OCC(=O)c1ccc[nH]1)c1ccc(S(=O)(=O)N2CCCCCC2)cc1", "inhibition": "-6.95% (inactive)"}, {"smiles": "Cn1c(=O)c2c(nc(SCC(=O)NC34CC5CC(CC(C5)C3)C4)n2C)n(C)c1=O", "inhibition": "-0.07% (inactive)"}, {"smiles": "CC(=O)c1ccc(N2CCN(C(=S)Nc3cc(C)ccc3C)CC2)cc1", "inhibition": "-4.28% (inactive)"}]}]}
